Source: PubChem BioAssay (NCATS)
Records with an inconclusive call do not appear. Activity calls are given as the source filed them. Unless noted, calls come from the whole dose curve; as a rule, active = well fitted curve in the direction sought with a large enough effect; inconclusive = small, poorly fitted or top-dose-only effect, or another doubt; inactive = no such curve, though single readings can be large; an effect the other way counts as inactive or inconclusive.

Columns and labels:
Furin (Homo sapiens) = Furin (Homo sapiens) (UniProt P09958); assay: Furin counterscreen qHTS for Zika virus inhibitors (AID 1347149); note: nearly all actives have a fitted effect of over 70% in size; note: potency is the fitted concentration of half-maximal effect
In short: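 Counterscreen measures cleavage of 2 microM BOC-RVRR-AMC, below its ~15 microM Km, by 5 nM full-length human furin at pH 7.0 after a 15-min compound preincubation. Inhibition derives from the 15-min fluorescence increase at 37C.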

[1] = Tertiary RLuc qRT-PCR qHTS assay for Zika virus inhibitors (AID 1347169); note: top concentration of the series differs between compounds; nearly all actives have a fitted effect of over 55% in size
In short: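 Orthogonal cell-based readout: luminescence measured 1-1.5 hrs after adding live-cell Renilla substrate to Vero cells that had been infected with ZIKV-RLuc (MOI 1-2) post-compound, incubated 48-72 hrs at 37 degrees C.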

[2] = test system: Zika virus NS2B-NS3 protease (linked); assay: 384 well plate NINDS AMC confirmatory qHTS for Zika virus inhibitors (AID 1347163); note: nearly all actives have a fitted effect of over 50% in size; note: potency is the fitted concentration of half-maximal effect
In short: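 Fluorescence at 355/460 nm was read after 25 minutes of cleavage of 30 microM Ac-VKTGKR-AMC at room temperature, in the dark. Before substrate addition, compounds (up to 1 mM final) sat ~15 minutes with 5, 30 or 60 nM linked protease. Signals were normalized to no-enzyme and no-inhibitor wells.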

[3] = test system: Zika virus NS2B-NS3 protease (linked construct); assay: 384 well plate NINDS Rhodamine confirmatory qHTS for Zika virus inhibitors (AID 1347164);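 note: fluorescence from protease cleavage of Ac-LKRR-rhodamine 110 substrate; nearly all actives have a fitted effect of over 65% in size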; note: potency is the fitted concentration of half-maximal effect
In short: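 Fluorescence at 485/538 nm was measured 25 minutes after adding 10 microM Ac-LKRR-Rd substrate, in the dark at room temperature. The protease (5, 30 or 60 nM final) had been preincubated ~15 minutes with compound; aprotinin as control.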

[4] = test system: Zika virus NS2B-NS3 protease (linked construct); assay: Confirmatory screen NINDS AMC qHTS for Zika virus inhibitors (AID 1347152); note: nearly all actives have a fitted effect of over 70% in size; note: potency is the fitted concentration of half-maximal effect
In short: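 IC50s from 4-parameter Hill fits of percent inhibition, based on AMC fluorescence gain (340/450 nm) over 15 min with 10 microM Bz-Nle-KRR-AMC. Enzyme: 1 nM linked NS2B-NS3 in Tris-HCl pH 8.0; 15-min compound preincubation.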

[5] = test system: Zika virus NS2B-NS3 protease (unlinked complex); assay: Confirmatory screen GU AMC qHTS for Zika virus inhibitors (AID 1347153); note: nearly all actives have a fitted effect of over 70% in size;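 for Potency: enzyme at 25 nM with substrate at 10 µM below its Km of 18.3 µM; potency is the fitted concentration of half-maximal effect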
In short: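 Noncovalent NS2B hydrophilic domain/NS3 protease complex (25 nM) in 10 mM Tris-HCl pH 8.0, 0.01% Tween 20 was preincubated 15 min at room temperature with compounds. Then 10 µM AMC substrate (Km 18.3 µM) was added; fluorescence was read over 15 min and fitted to a 4-parameter Hill equation.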

[6] = target: Glucocorticoid receptor (Homo sapiens) (UniProt P04150); assay: GR-GFP Redistribution (AID 450;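 active = compounds whose dose series gives a full or clear partial fitted curve of increased nuclear translocation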; note: potency is the fitted concentration of half-maximal effect); details: U2OS GR-GFP nuclear translocation, laser cytometry, 2 h
[7] = target: Glucocorticoid receptor (Homo sapiens) (UniProt P04150); assay: GR-EFC Redistribution (AID 451; calls by dose curve; note: potency is the fitted concentration of half-maximal effect); details: CHO-K1 GR-EFC translocation, beta-gal luminescence, 2 h
In short: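 Translocation of GR-ED fusion to nuclear EA restores b-gal, read by luminescence after 1 h room-temperature detection. Engineered CHO-K1 biosensor cells, 1,000/well, exposed 2 h at 37 C to titrations up to 46 uM final.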

[8] = target: Cytochrome P450 3A4 (Homo sapiens) (UniProt P08684); assay: qHTS Assay for Activators of Cytochrome P450 3A4 (AID 885); note: nearly all actives have a fitted effect of over 65% in size
In short: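 CYP3A4 activity: Luciferin-PPXE O-dealkylation, 25uM substrate, 200mM KPO4, RT throughout. Read-out is luciferase luminescence; higher values reflect activation.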

[9] = target: Ubiquitin carboxyl-terminal hydrolase 1 (Homo sapiens) (UniProt O94782); assay: Inhibitors of USP1/UAF1: Pilot qHTS (AID 504865); note: potency is the fitted concentration of half-maximal effect; nearly all actives have a fitted effect of over 35% in size
In short: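 Deubiquitinase activity followed as kinetic rhodamine fluorescence release from 150 nM Ub-Rho. 1 nM USP1/UAF1 with compound, after 15 min room-temperature preincubation, in HEPES pH 7.8 buffer containing TCEP, EDTA, BSA and Tween-20.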

[10] = target: DNA dC->dU-editing enzyme APOBEC-3G (Homo sapiens) (UniProt Q9HC16); assay: qHTS for inhibitors of Vif-A3G interactions: Validation (AID 588379)
In short: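 Yellow fluorescence (Ex 488, Em 500-530) of Vif-coexpressing HeLa A3G-eYFP cells, scanned by Acumen cytometer, reports blocked A3G degradation. Cells plated at 700/well overnight at 37 deg C before compound addition, then a further overnight compound incubation at 37 deg C.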

[11] = Confirmatory screen NINDS Rhodamine qHTS for Zika virus inhibitors (AID 1347161); note: nearly all actives have a fitted effect of over 60% in size; note: potency is the fitted concentration of half-maximal effect
In short: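 Each compound, titrated, sat 15 min with 25 nM linked protease before 1.5 microM Rhodamine110 substrate went in. Fluorescence gain over the next 15 min, in pH 8.0 Tris with Tween 20, gave Hill-fitted curves.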

[12] = Vero cells viability qHTS for Zika virus inhibitors (AID 1347167)
In short: (§1)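 Luminescent ATP readout (CellTiter Glo) after 30 min at 37 degrees C gives viability; cells in DMEM + 4% FBS were treated 24 to 48 hours with compound, following overnight attachment.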

[13] = HepG2 cells viability qHTS for Zika virus inhibitors (AID 1347168)
In short: as §1

[14] = Primary qHTS for small molecule stabilizers of the endoplasmic reticulum resident proteome: Secreted ER Calcium Modulated Protein (SERCaMP) assay (AID 1508630)
In short: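 The SH-SY5Y reporter protocol was run at 3 concentrations up to 38.3 uM (primary) or 11 concentrations (follow-up): 16 h compound, 100 nM thapsigargin for 4 h, then extracellular luciferase luminescence.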

[15] = target: Rap guanine nucleotide exchange factor 3 (Homo sapiens) (UniProt O95398); assay: Confirmatory qHTS for agonist of cAMP-regulated guanine nucleotide exchange factor 3 (EPAC1) (AID 1645881);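 note: EPAC1 catalysed release of BODIPY-GDP from Rap1B seen as fluorescence loss; nearly all actives have a fitted effect of over 75% in size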
[16] = target: Rap guanine nucleotide exchange factor 4 (Homo sapiens) (UniProt Q8WZA2); assay: Confirmatory qHTS for agonist of cAMP-regulated guanine nucleotide exchange factor 4 (EPAC2) (AID 1645884);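 note: nucleotide exchange releases bodipy-GDP from Rap1 and this lowers its fluorescence; nearly all actives have a fitted effect of over 65% in size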
[17] = target: Rap guanine nucleotide exchange factor 4 (Homo sapiens) (UniProt Q8WZA2); assay: Confirmatory qHTS for antagonist of cAMP-regulated guanine nucleotide exchange factor 4 (EPAC2) (AID 1645885); note: potency is the fitted concentration of half-maximal effect; nearly all actives have a fitted effect of over 25% in size
[18] = target: Cytochrome P450 1A2 (Homo sapiens) (UniProt P05177); assay: p450-cyp1a2 (AID 410; calls by dose curve; note: potency is the fitted concentration of half-maximal effect)
In short: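 Luminescent demethylation readout: Luciferin-ME (100uM, equal to Km) turned over by 20nM CYP1A2 for 60 min at room temperature after NADPH regeneration addition, following 10 min compound preincubation. Normalization used 57 uM furafylline as full inhibition.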

[19] = target: Mitogen-activated protein kinase 10 (Mus musculus) (UniProt Q61831); assay: JNK3 AlphaScreen Assay (AID 530; active = well fitted curve in either direction with a large enough effect, not every such curve was filed as active;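 note: kinase came from lysate of stimulated human HepG2 cells; potency is the fitted concentration of half-maximal effect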)
In short: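 qHTS titrations with 15 min compound pre-incubation before adding ATP (10 uM final). Read-out: AlphaScreen of Ser73-phosphorylated biotin-GST-cJun using HepG2 lysate JNK3 activated by IL-1β and TNFα.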

[20] = target: Cytochrome P450 2C9 (Homo sapiens) (UniProt P11712); assay: qHTS Assay for Inhibitors and Substrates of Cytochrome P450 2C9 (AID 883); note: potency is the fitted concentration of half-maximal effect; nearly all actives have a fitted effect of over 60% in size
In short: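 Luminescent read-out of deoxyluciferin hydroxylation, normalized to 57uM sulphaphenazole (AC100). Reaction: 10nM enzyme, 100uM Luciferin-H (equal to KM), 25mM KPO4, 10 min compound preincubation, then 60 min with NADPH regeneration, both at 37C.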

[21] = target: Cytochrome P450 2D6 (Homo sapiens) (UniProt P10635); assay: qHTS Assay for Inhibitors and Substrates of Cytochrome P450 2D6 (AID 891); note: potency is the fitted concentration of half-maximal effect; nearly all actives have a fitted effect of over 60% in size
In short: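 Luminescent read-out of luciferin formed by 5 nM human CYP2D6 demethylating 30 uM Luciferin-ME EGE (Km level) over 60 min at room temperature after NADPH regeneration addition. Data normalized to full inhibition by 1.43 uM quinidine.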

[22] = target: Cytochrome P450 2C19 (Homo sapiens) (UniProt P33261); assay: qHTS Assay for Inhibitors and Substrates of Cytochrome P450 2C19 (AID 899); note: potency is the fitted concentration of half-maximal effect; nearly all actives have a fitted effect of over 60% in size
In short: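 Luminescence readout of luciferin formed from 10uM Luciferin-H EGE (KM level) by 5 nM CYP2C19 in 50mM KPO4. 60 min NADPH-driven reaction at 37C after 10 min compound preincubation; data scaled to 57uM ketoconazole inhibition.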

[23] = target: Rap guanine nucleotide exchange factor 3 (Homo sapiens) (UniProt O95398); assay: Confirmatory qHTS for antagonist of cAMP-regulated guanine nucleotide exchange factor 3 (EPAC1) (AID 1645880); note: potency is the fitted concentration of half-maximal effect; nearly all actives have a fitted effect of over 55% in size
In short: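 Released BODIPY-GDP fluoresces less than Rap1-bound BODIPY-GDP; the signal is followed at 480/540 nm at 5-min intervals over 30 min, after 5 min at room temperature. Reactions contain 100 nM EPAC1, 250 nM RAP1B-BODIPY-GDP and 50 uM GDP; results are normalized to ATA and DMSO.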

Measured: Potency

Sequence of Rap guanine nucleotide exchange factor 3 (Homo sapiens) (O95398 whole entry, looked up): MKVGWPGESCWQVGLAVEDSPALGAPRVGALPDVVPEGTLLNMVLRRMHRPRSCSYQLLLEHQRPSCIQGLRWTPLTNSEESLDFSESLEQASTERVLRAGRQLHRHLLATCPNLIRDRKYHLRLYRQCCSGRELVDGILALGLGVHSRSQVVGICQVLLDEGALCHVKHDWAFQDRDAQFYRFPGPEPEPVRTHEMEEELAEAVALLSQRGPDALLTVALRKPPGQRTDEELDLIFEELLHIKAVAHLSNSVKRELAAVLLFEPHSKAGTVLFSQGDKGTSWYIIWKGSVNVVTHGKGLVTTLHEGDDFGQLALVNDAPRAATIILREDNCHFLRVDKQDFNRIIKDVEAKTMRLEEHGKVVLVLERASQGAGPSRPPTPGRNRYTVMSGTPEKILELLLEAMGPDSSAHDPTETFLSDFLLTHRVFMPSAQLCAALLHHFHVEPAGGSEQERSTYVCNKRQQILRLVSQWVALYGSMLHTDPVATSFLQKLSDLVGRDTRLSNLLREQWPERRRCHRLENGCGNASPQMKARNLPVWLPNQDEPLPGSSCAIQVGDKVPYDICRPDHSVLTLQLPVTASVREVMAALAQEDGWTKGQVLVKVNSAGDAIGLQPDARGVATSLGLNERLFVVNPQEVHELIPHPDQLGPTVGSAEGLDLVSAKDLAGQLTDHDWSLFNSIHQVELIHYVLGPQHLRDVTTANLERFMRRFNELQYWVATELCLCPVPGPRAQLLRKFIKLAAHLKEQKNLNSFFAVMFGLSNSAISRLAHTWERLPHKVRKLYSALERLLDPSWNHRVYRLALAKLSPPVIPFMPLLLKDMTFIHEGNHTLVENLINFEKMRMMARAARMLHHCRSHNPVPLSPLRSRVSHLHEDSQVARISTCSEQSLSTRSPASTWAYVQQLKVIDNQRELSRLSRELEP
Sequence of Furin (Homo sapiens) (P09958 whole entry, looked up): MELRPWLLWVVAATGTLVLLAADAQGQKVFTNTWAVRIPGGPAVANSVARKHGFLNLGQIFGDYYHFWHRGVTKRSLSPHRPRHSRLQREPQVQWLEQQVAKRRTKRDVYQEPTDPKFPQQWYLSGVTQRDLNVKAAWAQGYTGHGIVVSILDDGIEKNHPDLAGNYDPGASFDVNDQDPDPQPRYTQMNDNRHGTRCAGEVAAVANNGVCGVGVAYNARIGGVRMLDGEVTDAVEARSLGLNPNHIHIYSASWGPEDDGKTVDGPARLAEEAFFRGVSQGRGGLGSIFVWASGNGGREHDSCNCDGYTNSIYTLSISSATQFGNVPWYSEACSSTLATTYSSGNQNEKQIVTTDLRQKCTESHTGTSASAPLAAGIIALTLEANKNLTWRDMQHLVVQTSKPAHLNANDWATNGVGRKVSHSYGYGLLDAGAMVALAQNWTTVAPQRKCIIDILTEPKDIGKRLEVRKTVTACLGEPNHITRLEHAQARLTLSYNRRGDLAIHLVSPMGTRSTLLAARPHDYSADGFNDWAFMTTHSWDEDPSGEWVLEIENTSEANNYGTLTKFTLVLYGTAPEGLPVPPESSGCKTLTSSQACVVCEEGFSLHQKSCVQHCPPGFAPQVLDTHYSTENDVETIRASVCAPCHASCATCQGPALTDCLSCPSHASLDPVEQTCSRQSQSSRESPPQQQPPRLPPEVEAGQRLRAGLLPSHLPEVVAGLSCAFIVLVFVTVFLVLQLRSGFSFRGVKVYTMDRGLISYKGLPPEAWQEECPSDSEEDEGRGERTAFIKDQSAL
Sequence of Glucocorticoid receptor (Homo sapiens) (P04150 whole entry, looked up, the tested form may be a part): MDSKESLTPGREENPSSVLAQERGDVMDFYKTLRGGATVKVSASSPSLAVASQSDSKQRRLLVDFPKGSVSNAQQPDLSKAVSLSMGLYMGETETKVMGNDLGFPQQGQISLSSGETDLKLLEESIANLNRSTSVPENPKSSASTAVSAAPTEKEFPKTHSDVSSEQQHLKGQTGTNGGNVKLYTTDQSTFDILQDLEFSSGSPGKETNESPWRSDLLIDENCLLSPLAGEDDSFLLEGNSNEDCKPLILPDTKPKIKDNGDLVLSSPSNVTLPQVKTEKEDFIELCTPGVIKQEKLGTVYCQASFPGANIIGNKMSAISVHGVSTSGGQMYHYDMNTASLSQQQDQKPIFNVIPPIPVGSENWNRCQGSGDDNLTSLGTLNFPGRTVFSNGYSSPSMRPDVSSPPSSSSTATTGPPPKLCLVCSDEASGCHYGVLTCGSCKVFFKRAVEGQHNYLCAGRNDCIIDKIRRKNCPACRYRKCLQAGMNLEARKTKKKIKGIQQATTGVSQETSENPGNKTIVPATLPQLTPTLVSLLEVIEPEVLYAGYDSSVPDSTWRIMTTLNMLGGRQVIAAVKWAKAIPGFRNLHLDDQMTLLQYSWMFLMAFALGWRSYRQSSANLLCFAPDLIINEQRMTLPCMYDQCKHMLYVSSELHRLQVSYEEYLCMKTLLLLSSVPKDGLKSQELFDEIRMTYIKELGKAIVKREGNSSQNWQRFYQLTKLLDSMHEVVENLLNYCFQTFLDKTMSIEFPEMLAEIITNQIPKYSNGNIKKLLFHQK
Sequence of DNA dC->dU-editing enzyme APOBEC-3G (Homo sapiens) (Q9HC16 whole entry, looked up): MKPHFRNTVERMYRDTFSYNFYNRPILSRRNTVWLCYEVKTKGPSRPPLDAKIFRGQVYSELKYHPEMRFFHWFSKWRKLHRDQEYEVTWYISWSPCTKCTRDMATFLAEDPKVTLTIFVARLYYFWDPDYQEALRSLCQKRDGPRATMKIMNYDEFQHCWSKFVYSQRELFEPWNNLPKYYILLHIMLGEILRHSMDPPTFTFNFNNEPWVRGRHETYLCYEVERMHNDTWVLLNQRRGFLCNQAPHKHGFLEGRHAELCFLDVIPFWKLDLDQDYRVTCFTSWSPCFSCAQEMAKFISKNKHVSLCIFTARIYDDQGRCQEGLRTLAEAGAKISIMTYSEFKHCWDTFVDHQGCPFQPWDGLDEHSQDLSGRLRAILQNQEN
Sequence of Rap guanine nucleotide exchange factor 4 (Homo sapiens) (Q8WZA2 whole entry, looked up): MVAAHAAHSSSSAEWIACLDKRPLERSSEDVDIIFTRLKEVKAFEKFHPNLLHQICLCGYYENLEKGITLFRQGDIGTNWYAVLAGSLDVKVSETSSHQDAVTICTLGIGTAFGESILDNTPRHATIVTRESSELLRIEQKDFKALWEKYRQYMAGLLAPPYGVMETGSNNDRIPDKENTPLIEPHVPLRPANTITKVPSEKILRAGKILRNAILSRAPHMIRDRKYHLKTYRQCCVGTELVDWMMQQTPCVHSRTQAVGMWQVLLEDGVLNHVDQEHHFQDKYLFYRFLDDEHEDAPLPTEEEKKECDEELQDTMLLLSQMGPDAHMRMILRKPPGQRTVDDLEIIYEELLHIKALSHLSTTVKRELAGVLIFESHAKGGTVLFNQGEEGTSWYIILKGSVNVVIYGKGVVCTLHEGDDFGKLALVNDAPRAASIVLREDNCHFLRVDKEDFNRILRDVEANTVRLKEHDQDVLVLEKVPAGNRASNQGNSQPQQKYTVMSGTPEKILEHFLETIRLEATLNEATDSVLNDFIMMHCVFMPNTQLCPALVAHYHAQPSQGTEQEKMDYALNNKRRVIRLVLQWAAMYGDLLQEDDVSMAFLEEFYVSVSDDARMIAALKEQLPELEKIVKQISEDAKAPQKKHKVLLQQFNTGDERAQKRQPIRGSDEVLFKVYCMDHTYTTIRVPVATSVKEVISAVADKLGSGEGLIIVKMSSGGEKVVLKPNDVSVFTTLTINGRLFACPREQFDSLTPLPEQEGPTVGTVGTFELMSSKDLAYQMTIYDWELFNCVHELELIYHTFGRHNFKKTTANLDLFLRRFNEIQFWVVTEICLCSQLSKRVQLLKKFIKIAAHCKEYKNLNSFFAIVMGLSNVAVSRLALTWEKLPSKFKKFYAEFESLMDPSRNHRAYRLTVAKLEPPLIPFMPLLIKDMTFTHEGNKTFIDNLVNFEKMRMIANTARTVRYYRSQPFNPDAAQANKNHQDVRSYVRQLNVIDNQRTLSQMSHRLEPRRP
Sequence of Cytochrome P450 3A4 (Homo sapiens) (P08684 whole entry, looked up): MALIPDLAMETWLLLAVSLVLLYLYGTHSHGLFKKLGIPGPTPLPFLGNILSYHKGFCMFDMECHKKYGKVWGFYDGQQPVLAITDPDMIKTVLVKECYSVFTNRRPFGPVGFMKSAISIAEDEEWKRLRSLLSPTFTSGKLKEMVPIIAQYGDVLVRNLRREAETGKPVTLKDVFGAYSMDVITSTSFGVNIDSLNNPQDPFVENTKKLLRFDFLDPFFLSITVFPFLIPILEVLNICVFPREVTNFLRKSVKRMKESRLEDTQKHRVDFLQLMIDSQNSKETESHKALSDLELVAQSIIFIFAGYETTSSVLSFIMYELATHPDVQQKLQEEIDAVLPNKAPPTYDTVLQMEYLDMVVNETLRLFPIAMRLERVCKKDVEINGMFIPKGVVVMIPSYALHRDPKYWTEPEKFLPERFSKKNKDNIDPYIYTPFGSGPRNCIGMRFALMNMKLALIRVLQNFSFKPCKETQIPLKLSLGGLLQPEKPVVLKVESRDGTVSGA
Sequence of Cytochrome P450 2C9 (Homo sapiens) (P11712 whole entry, looked up): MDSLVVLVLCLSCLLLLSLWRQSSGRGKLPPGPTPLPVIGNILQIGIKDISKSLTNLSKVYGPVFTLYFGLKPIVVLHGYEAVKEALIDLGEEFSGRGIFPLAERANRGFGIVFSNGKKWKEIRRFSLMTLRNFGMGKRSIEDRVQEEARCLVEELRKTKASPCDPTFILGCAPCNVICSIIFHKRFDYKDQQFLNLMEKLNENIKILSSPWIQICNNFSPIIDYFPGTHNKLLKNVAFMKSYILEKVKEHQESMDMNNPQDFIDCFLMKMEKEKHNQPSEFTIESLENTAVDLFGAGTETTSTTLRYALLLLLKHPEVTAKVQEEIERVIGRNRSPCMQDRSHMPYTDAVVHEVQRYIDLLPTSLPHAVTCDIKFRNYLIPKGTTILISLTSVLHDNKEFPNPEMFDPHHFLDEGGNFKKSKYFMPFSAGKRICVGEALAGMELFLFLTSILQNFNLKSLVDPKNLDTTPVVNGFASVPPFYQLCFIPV

Cc1ccc(-c2nnc(Nc3ccc(O)cc3)c3ccccc23)cc1S(=O)(=O)NC(C)(C)CO
inactive: Furin (Homo sapiens) | [1]

CC(C)CN1CC(COc2ccc3ccccc3c2)Oc2ccnc(-c3ccc(OCC(=O)O)cc3)c2C1=O (stereo unspecified)
active: [2] 355 µM | [3] 39.8 µM
inactive: Furin (Homo sapiens) | [1]

C[S+](=O)([O-])c1ccc(OCC2CN(Cc3ccccc3)C(=O)c3c(ccnc3-c3ccc(OCC(=O)O)cc3)O2)cc1 (stereo unspecified)
inactive: [4] | [5] | [1]

COC(=O)c1ccc(NC(=O)CSc2ncc3c(n2)-c2cc(Cl)ccc2N(Cc2ccccc2)S3(=O)=O)cc1
active: Furin (Homo sapiens) 83.5 µM
inactive: [2]

CCOc1ccc(S(=O)(=O)Nc2cc3c(C(=O)OCc4ccccc4)c(C)oc3c3ccccc23)cc1
inactive: Furin (Homo sapiens)
active: [3] 316 µM

Cc1cc(C)cc(C(=O)N(C)[C@H](Cc2ccc(-c3ccccc3)cc2)C(=O)N[C@@H](Cc2c[nH]c3ccccc23)C(=O)O)c1
inactive: [6] > 46 µM | [7] > 46 µM | [8] | [10] | [12] | [13] | [14] | [15] | [16]
active: [9] 79.4 µM | [4] 9.61 µM | [5] 19.2 µM | [11] 1.75 µM | [2] 158 µM | [3] 28.2 µM | [17] 55.5 µM

COc1ccc(NS(=O)(=O)c2ccc(NS(=O)(=O)c3ccc4c(c3)OCCO4)cc2)cc1
active: [2] 355 µM | [3] 141 µM
inactive: Furin (Homo sapiens)

Cc1oc2c(cc(NS(=O)(=O)c3ccc(F)cc3)c3ccccc32)c1C(=O)OCc1ccccc1
active: [3] 158 µM
inactive: Furin (Homo sapiens)

O=C(Nc1ccc(Oc2ccccc2)cc1)O[C@@H]1CO[C@H]2[C@@H]1OC[C@@H]2NS(=O)(=O)c1ccc2ccccc2c1
inactive: [4] | [5]

C=CC(C)(C)c1[nH]c2ccccc2c1C1=C(O)C(=O)C(c2c[nH]c3c(CC=C(C)C)cccc23)=C(O)C1=O
active: [18] 25.1 µM | [19] 6.31 µM | [20] 7.94 µM | [21] 0.0063 µM | [22] 1.26 µM | [2] 11.2 µM | [3] 0.631 µM | [23] 4.98 µM
inactive: [6] > 46 µM | [7] > 46 µM | [8] | [10] | Furin (Homo sapiens) | [12] | [13] | [1] | [14] | [15]

O=C(COc1ccccc1)Nc1ccc(C(=O)OCc2cc(=O)n3nc(C4CC4)sc3n2)cc1
inactive: Furin (Homo sapiens) | [11] | [1]

Fc1cc(C2=Nn3c(COc4ccc(Cl)cc4Cl)nnc3S/C2=C\c2ccc(-c3ccc(Cl)cc3)o2)c(Cl)cc1Cl
active: [2] 158 µM
inactive: Furin (Homo sapiens) | [3] | [1]
